A short description of test [1]: ATG_GLI_CIS: Attagene CIS-FACTORIAL HepG2 Assay for human Zinc Finger Protein GLI1 (AID 2282945). The conditions noted are these: HepG2, Attagene cis-factorial reporter mRNA, GLI element; actives raise or lower the signal. The essentials: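 Bidirectional curve fits relative to DMSO, using reporter mRNA levels from RT-PCR plus capillary electrophoresis. Cells were HepG2 transiently carrying cis-regulated reporter constructs, harvested 24 h after dosing.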

The target in test [2] is Bile acid receptor (Homo sapiens) (UniProt Q96RI1). The test is described as follows: ATG_IR1_CIS: Attagene CIS-FACTORIAL HepG2 Assay for human Nuclear Receptor Subfamily 1 Group H Member 4 (NR1H4), IR1 submotif (AID 2282946). The conditions noted are these: IR1 reporter transcription, actives raise or lower the signal. The essentials:
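HepG2 cells transiently transfected with multiplexed cis-element reporter units read endogenous transcription factor activity. After 24 h compound exposure, reporter mRNA was quantified by RT-PCR, fluorescent labelling, HpaI digestion and capillary electrophoresis; bidirectional fitting versus DMSO baseline.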

The nature of test [3]: ATG_GRE_CIS: Attagene CIS-FACTORIAL HepG2 Assay for human Glucocorticoid Response Elements (GRE) (AID 2282947). The conditions noted are these: HepG2 GRE cis-reporter, Attagene multiplex mRNA; actives raise or lower the signal. Put shortly:
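Reporter transcripts read by RT-PCR with capillary electrophoresis fluorescence after a 24 h chemical exposure of HepG2 cells transiently transfected with multiple cis-element reporter units. Gain or loss fitted against DMSO.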

Test [4] in a line: ATG_ISRE_CIS: Attagene CIS-FACTORIAL HepG2 Assay for human Interferon Regulatory Factor 1 (IRF1) binding to an Interferon-Stimulated Response Element (ISRE) (AID 2282948). The conditions noted are these: HepG2 ISRE cis-reporter (Attagene), mRNA transcription readout; actives raise or lower the signal. The essentials: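 Endogenous transcription factor activity read as reporter transcript abundance via RT-PCR and capillary electrophoresis. HepG2 cells transiently transfected, 24 h chemical exposure. Gain or loss fitted against DMSO baseline.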

Test [5] can be described thus: ATG_M_32_CIS: Attagene CIS-FACTORIAL HepG2 Assay for M32 Transcription Factor (Internal Marker) (AID 2282949).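 Also: background control marker of the multiplexed CIS panel rather than a real target.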 The conditions noted are these: HepG2 Attagene cis-factorial M32 reporter, mRNA; actives raise or lower the signal. Put shortly:
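HepG2 human liver cells transiently transfected with cis-promoter-driven multiple reporter transcription units, dosed 24 h. Reporter mRNA quantified by RT-PCR, FAM-labelled primer extension, HpaI digest and capillary electrophoresis; bidirectional fit versus DMSO baseline.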

A short description of test [6]: ATG_M_06_CIS: Attagene CIS-FACTORIAL HepG2 Assay for M06 Transcription Factor (Internal Marker) (AID 2282950). The conditions noted are these: HepG2 Attagene CIS-FACTORIAL M06 internal marker reporter; actives raise or lower the signal. The essentials:
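Measured 24 h post-dosing in transiently transfected HepG2 cells, this internal-marker endpoint reports reporter mRNA via RT-PCR with fluorescent primer extension and capillary electrophoresis. DMSO served as negative control and baseline for bidirectional fitting.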

Test [7] has as its target Hypoxia-inducible factor 1-alpha (Homo sapiens) (UniProt Q16665). Kind of test: ATG_HIF1a_CIS: Attagene CIS-FACTORIAL HepG2 Assay for human Hypoxia Inducible Factor 1 (HIF1A) (AID 2282951). The conditions noted are these: HepG2 Attagene cis-factorial HIF1a reporter transcription; actives raise or lower the signal. The essentials:
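Dosed 24 h, transfected HepG2 cells yielded total RNA whose reporter transcripts were RT-PCR-amplified and sized by capillary electrophoresis using fluorescent labelling; DMSO defined baseline, with gain and loss of signal both fitted.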

In test [8] the target is Hepatocyte nuclear factor 6 (Homo sapiens) (UniProt Q9UBC0). Kind of test: ATG_HNF6_CIS: Attagene CIS-FACTORIAL HepG2 Assay for human Hepatocyte Nuclear Factor 6 (HNF6) (AID 2282952). The conditions noted are these: HepG2 Attagene cis-factorial HNF6 reporter transcription; actives raise or lower the signal. Put shortly:
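Endogenous transcription factor activity in human HepG2 liver cells was captured through cis-regulated reporter constructs. After 24 h treatment, reporter mRNA was measured by RT-PCR with capillary electrophoresis, and activity was fitted in both directions relative to DMSO.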

Test [9] has as its target Heat shock factor protein 1 (Homo sapiens) (UniProt Q00613). Kind of test: ATG_HSE_CIS: Attagene CIS-FACTORIAL HepG2 Assay for human Heat Shock Transcription Factor 1 (HSE) (AID 2282953). The conditions noted are these: HepG2 HSE cis-reporter, Attagene RNA transcription; actives raise or lower the signal. Put shortly: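 Reporter mRNA induction in HepG2 is measured 24 h after dosing, using transiently transfected multiplexed cis-regulated reporter units. Signal comes from capillary electrophoresis of labelled RT-PCR products, with DMSO as negative control.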

A short description of test [10]: ATG_MRE_CIS: Attagene CIS-FACTORIAL HepG2 Assay for human Metal Responsive Element (MRE) (AID 2282954). The conditions noted are these: HepG2 MRE cis-reporter transcription, Attagene multiplex; actives raise or lower the signal. Put shortly: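 Endogenous MRE-dependent transcription read as reporter mRNA in transiently transfected human HepG2 cells at 24 h. RNA reverse-transcribed, PCR-amplified, labelled and resolved by capillary electrophoresis; gain or loss relative to DMSO.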

A short description of test [11]: ATG_PBREM_CIS: Attagene CIS-FACTORIAL HepG2 Assay for human Phenobarbital-responsive Enhancer Module (PBREM) (AID 2282955). The conditions noted are these: HepG2 PBREM cis-reporter, Attagene multiplexed transcription; actives raise or lower the signal. Put shortly: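 Transfected liver-derived HepG2 cells exposed 24 h; PBREM reporter transcript quantified via RT-PCR and capillary electrophoresis, with activity in either direction referenced to DMSO.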

Test [12] has as its target Paired box protein Pax-6 (Homo sapiens) (UniProt P26367). The test is described as follows: ATG_Pax6_CIS: Attagene CIS-FACTORIAL HepG2 Assay for human Paired Box 6 (PAX6) (AID 2282956). The conditions noted are these: HepG2 CIS-FACTORIAL PAX6 reporter transcription, RNA readout; actives raise or lower the signal. Put shortly: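 Read-out is reporter transcript level, measured by RT-PCR with fluorescent primer extension and capillary electrophoresis after 24 h dosing of transfected HepG2 cells. Activity in either direction fitted relative to DMSO control.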

Test [13] can be described thus: ATG_PXRE_CIS: Attagene CIS-FACTORIAL HepG2 Assay for human Pregnane X Receptor Element (PXRE) (AID 2282957). The conditions noted are these: HepG2 Attagene CIS-FACTORIAL PXRE reporter, mRNA; actives raise or lower the signal. Put shortly: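 Endogenous transcription factor activity in HepG2 was gauged through induction of reporter mRNA driven by a cis-regulating promoter element, sampled 24 h post-treatment. Activity was fitted in both directions against DMSO negative control.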

Test [14] can be described thus: ATG_PPRE_CIS: Attagene CIS-FACTORIAL HepG2 Assay for human Peroxisome Proliferator-activated Response Element (PPRE) (AID 2282958). The conditions noted are these: HepG2 PPRE cis-element reporter, Attagene transcription factor profiling; actives raise or lower the signal. The essentials: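 Measured endpoint: PPRE-controlled reporter mRNA, detected by RT-PCR and capillary electrophoresis fluorescence, from transiently transfected HepG2 cells 24 h after dosing. Curves fitted in both directions using DMSO baseline.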

The nature of test [15]: ATG_RORE_CIS: Attagene CIS-FACTORIAL HepG2 Assay for human RAR-related Orphan Receptor Element (RORE) (AID 2282959). The conditions noted are these: HepG2 Attagene cis-factorial RORE reporter, mRNA; actives raise or lower the signal. Put shortly:
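Transiently transfected HepG2 reporter cells were treated 24 h. Reporter transcripts were detected by RT-PCR and capillary electrophoresis, with bidirectional fitting against DMSO.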

Test [16] is described as follows: ATG_Sox_CIS: Attagene CIS-FACTORIAL HepG2 Assay for human SRY-box transcription factor (SOX) (AID 2282960). The conditions noted are these: HepG2 Attagene cis-factorial SOX reporter, mRNA; actives raise or lower the signal. Put shortly:
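Gain- or loss-of-signal endpoint, fitted bidirectionally with DMSO as negative control. Based on reporter mRNA from transfected HepG2 cells harvested 24 h post-treatment and quantified via RT-PCR and capillary electrophoresis.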

Test [17] has as its target Transcription factor Sp1 (Homo sapiens) (UniProt P08047). The test is described as follows: ATG_Sp1_CIS: Attagene CIS-FACTORIAL HepG2 Assay for human Specificity Protein 1 (Sp1) (AID 2282961). The conditions noted are these: HepG2 Sp1 cis-reporter transcription, actives raise or lower the signal. The essentials: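 Endpoint reflects endogenous Sp1 transcriptional activity, not an exogenous fusion protein: HepG2 cells with transfected cis-regulated reporters, 24 h dosing, RT-PCR/capillary electrophoresis mRNA read-out, DMSO-normalised bidirectional fit.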

Test [18] can be described thus: ATG_SREBP_CIS: Attagene CIS-FACTORIAL HepG2 Assay for human Sterol Regulatory Element Binding (SREBP) (AID 2282962). The conditions noted are these: HepG2 Attagene cis-factorial SREBP reporter, mRNA; actives raise or lower the signal. The essentials:
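Endogenous SREBP activity read as cis-element-driven reporter transcript in transiently transfected HepG2, 24 h post-dosing; quantified via RT-PCR plus capillary electrophoresis of fluorescent fragments. Gain or loss of signal fitted relative to DMSO baseline.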

The target of test [19] is Signal transducer and activator of transcription 3 (Homo sapiens) (UniProt P40763). The test is described as follows: ATG_STAT3_CIS: Attagene CIS-FACTORIAL HepG2 Assay for human Signal Transducer and Activator of Transcription 3 (STAT3) (AID 2282963). The conditions noted are these: HepG2, Attagene cis-factorial STAT3 reporter transcription; actives raise or lower the signal. The essentials:
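Readout is reporter transcript quantified by RT-PCR and capillary electrophoresis, with 6-FAM primer extension and HpaI digestion. Total RNA is taken 24 h after dosing transiently transfected HepG2 carrying cis-regulated reporter units. Bidirectional fit against DMSO.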

The nature of test [20]: ATG_TA_CIS: Attagene CIS-FACTORIAL HepG2 Assay for human TA Basal Promoter (AID 2282964). The conditions noted are these: HepG2 Attagene CIS-factorial TA basal promoter reporter; actives raise or lower the signal. The essentials: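 Cis-factorial format in HepG2: reporters report endogenous factors, not chimeric Gal4 fusions. After 24 h treatment, reporter transcripts were measured by RT-PCR-capillary electrophoresis fluorescence, analysed bidirectionally versus DMSO.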

Each structure is given as a SMILES string. Some compounds were tested as several samples or in several runs, with calls that do not always agree. The source made the active and inactive calls. The calls were made as follows: active = hit-call score of the fitted dose curve at least 0.9, where 1 is the maximum; inactive = score below 0.9.

Sequence of Heat shock factor protein 1 (Homo sapiens) (Q00613 whole entry, looked up): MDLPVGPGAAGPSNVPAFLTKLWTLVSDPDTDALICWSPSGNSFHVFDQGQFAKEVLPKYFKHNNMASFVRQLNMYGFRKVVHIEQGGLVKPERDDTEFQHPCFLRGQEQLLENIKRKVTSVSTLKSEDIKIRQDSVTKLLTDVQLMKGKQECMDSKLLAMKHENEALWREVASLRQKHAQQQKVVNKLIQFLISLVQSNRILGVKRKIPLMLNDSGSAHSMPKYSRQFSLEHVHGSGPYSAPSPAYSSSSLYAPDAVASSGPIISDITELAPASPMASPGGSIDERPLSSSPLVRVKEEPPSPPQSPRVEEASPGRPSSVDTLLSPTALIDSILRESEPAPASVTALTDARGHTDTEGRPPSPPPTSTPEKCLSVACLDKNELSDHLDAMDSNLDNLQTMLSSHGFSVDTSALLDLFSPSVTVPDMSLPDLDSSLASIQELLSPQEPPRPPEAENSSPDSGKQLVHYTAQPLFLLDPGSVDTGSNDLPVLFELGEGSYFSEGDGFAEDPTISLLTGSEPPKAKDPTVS
Sequence of Transcription factor Sp1 (Homo sapiens) (P08047 whole entry, looked up, the tested form may be a part): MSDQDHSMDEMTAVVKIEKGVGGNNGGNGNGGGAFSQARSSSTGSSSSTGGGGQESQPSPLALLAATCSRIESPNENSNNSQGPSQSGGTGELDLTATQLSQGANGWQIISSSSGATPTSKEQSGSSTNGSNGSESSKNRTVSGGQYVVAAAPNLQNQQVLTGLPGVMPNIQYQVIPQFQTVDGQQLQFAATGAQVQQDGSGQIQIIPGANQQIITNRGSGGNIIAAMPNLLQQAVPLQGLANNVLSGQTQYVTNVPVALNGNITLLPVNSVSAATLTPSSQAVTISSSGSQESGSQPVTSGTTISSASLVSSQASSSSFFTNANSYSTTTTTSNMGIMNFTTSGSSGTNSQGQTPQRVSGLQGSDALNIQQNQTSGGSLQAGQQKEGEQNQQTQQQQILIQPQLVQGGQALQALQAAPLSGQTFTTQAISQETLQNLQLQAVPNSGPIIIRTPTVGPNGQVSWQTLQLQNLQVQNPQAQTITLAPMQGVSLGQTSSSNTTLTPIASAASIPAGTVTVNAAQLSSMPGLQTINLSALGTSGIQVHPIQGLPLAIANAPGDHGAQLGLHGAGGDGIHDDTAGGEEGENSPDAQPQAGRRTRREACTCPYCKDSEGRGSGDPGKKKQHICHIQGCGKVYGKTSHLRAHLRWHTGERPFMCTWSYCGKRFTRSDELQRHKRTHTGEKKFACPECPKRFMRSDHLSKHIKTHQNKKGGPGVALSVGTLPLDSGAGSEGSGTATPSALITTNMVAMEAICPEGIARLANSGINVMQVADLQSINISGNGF
Sequence of Hepatocyte nuclear factor 6 (Homo sapiens) (Q9UBC0 whole entry, looked up): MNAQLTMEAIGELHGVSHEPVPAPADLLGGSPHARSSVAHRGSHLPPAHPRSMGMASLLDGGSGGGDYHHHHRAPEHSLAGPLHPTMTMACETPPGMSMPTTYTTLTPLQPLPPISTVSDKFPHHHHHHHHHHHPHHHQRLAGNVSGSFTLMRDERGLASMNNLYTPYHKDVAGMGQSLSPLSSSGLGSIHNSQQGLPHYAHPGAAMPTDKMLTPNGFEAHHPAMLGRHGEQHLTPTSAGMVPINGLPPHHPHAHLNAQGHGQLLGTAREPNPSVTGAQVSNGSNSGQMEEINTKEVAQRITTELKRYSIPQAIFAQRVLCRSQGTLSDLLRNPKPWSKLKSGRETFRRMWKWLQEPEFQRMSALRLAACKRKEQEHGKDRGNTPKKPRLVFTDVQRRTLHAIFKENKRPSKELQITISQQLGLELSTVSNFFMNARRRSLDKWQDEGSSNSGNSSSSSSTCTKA
Sequence of Hypoxia-inducible factor 1-alpha (Homo sapiens) (Q16665 whole entry, looked up): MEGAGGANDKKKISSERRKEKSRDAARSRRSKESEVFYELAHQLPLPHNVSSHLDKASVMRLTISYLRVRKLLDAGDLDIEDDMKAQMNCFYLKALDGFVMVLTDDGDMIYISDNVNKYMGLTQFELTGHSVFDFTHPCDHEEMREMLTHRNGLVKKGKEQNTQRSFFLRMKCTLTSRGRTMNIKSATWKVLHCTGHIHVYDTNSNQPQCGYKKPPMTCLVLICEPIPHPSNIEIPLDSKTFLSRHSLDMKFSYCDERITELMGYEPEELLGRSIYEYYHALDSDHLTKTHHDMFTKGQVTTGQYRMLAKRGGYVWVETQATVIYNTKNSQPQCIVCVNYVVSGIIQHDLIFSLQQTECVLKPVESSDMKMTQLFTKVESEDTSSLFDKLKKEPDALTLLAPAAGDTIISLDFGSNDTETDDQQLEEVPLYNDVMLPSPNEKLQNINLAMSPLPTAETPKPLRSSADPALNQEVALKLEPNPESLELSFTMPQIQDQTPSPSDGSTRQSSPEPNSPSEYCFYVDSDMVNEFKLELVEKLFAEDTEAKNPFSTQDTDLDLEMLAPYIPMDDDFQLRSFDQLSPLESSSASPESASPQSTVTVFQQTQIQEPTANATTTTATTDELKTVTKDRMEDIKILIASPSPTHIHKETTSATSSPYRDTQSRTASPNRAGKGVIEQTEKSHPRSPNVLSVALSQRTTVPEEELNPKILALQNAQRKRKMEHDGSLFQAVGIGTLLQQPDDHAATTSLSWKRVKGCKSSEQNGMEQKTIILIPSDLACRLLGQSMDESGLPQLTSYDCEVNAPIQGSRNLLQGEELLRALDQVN
Sequence of Paired box protein Pax-6 (Homo sapiens) (P26367 whole entry, looked up): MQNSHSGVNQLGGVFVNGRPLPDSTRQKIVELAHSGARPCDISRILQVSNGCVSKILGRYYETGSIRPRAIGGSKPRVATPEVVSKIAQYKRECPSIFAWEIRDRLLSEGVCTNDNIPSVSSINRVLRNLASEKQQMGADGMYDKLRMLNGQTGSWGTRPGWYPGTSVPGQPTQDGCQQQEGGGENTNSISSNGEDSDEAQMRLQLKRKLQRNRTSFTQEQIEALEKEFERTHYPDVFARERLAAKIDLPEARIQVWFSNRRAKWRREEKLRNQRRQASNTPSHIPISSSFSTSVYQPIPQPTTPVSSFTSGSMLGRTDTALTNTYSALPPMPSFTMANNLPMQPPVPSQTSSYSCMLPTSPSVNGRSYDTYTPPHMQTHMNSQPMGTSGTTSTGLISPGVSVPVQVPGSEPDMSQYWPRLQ
Sequence of Signal transducer and activator of transcription 3 (Homo sapiens) (P40763 whole entry, looked up): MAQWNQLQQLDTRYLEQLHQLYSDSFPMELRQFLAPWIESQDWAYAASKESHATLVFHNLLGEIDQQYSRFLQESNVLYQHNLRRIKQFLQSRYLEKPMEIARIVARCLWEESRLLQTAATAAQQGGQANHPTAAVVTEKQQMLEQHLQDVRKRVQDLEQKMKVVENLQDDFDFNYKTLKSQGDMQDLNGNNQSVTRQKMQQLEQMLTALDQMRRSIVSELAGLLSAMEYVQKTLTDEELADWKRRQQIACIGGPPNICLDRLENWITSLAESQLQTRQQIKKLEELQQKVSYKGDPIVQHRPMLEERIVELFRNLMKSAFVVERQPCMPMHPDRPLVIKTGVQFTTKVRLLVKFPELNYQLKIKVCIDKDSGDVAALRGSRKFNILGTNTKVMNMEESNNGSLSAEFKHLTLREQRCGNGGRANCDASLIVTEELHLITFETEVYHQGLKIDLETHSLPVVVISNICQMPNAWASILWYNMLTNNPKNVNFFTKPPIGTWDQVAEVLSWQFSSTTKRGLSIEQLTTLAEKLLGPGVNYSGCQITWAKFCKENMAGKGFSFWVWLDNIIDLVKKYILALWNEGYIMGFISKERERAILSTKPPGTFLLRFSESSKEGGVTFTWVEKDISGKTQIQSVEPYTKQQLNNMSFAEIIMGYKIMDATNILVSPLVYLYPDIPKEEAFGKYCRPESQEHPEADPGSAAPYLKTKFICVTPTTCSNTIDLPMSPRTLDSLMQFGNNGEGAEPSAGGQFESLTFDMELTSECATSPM
Sequence of Bile acid receptor (Homo sapiens) (Q96RI1 whole entry, looked up): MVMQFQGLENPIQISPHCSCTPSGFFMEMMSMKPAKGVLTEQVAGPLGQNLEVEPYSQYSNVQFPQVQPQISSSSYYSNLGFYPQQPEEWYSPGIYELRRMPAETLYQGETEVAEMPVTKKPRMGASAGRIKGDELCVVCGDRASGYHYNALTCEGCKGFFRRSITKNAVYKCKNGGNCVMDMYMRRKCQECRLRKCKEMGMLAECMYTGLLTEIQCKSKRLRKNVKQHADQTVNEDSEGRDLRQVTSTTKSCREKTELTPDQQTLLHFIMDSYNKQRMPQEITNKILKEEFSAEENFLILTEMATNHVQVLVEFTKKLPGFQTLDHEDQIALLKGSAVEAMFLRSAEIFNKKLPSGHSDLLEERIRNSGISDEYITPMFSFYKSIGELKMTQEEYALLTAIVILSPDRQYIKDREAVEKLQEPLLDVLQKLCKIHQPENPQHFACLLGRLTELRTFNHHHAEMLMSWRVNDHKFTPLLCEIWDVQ

For the compound `COC(=O)c1ccc(CNS(C)(=O)=O)cc1S(=O)(=O)NC(=O)Nc1nc(OC)cc(OC)n1`, the call in [1], in test [2], in [3], in [4], in [5] and in [6] was inactive. In addition, the call in [7], in [8], in test [9], in test [10], in test [11] and in test [12] was inactive. For the same compound, the result in test [13], in [14], in test [15], in test [16], in test [17] and in test [18] was inactive. For the same compound, the compound was called inactive in test [19] and in test [20].
By AC50 is commonly meant the concentration giving half of the maximal activity seen. `CCOC(=O)c1ccc(O)cc1`: the outcome in test [2], in test [3], in test [4], in [5], in test [6] and in test [7] was inactive. For the same compound, the result in test [8], in test [9], in [10], in [11], in test [12] and in [13] was inactive. For the same compound, the call in test [15], in test [16], in [17], in test [18], in test [19] and in test [20] was inactive. In addition, the AC50 was 100 µM (active) in test [12], 57.3 µM (active) in [15] and 43.7 µM (active) in test [18].
Turning to `CCNc1nc(N)nc(Cl)n1`, the outcome in test [4], in test [5], in test [6], in test [7], in test [8] and in [9] was inactive. In addition, the call in [10], in test [11], in test [12], in test [13], in test [16] and in [17] was inactive. Further, the compound was called inactive in test [18], in test [19] and in test [20].

Source of the values: PubChem BioAssay (EPA / NIEHS).
